Experimental findings from article PMC12820563, “FoxP3 forms a head-to-head dimer in vivo and stabilizes its multimerization on adjacent microsatellites” are described below.

Over roughly 16,000 sequences, “rpm ratio (pull-down/input)” has its median near 0.94; the highest 2% begin near 1.7. The entries come from a sample that favours the highest values as a whole.

For this assay, the target named is T1, MBP-FoxP1dN (Mus musculus, UniProt P58462 326-579).
T1 sequence: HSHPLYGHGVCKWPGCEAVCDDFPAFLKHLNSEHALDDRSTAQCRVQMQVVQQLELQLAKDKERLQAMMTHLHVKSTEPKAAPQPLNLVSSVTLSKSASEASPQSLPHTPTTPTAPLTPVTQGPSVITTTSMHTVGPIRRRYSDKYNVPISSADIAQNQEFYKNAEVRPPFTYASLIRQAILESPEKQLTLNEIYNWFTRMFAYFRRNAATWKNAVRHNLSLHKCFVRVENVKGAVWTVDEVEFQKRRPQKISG
As to the kind of experiment: PD-seq (MBP pull-down with sequencing); 20 mM Tris-HCl pH 7.5, 100 mM NaCl, 1.5 mM MgCl2, 0.4 uM protein, 0.1 uM dsDNA library, 30 min, room temperature, amylose pull-down; high values mean tight binding. Conditions: protein: recombinant; tags: His6-MBP; chain copies: 2; dsDNA, one strand shown. In a few lines: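 Protein and DNA were mixed at 0.4 µM and 0.1 µM and held for 30 min at room temperature in Tris pH 7.5 buffer with NaCl and MgCl2; the protein was a His6-MBP-tagged, N-terminally truncated mouse FoxP3 or FoxP1 fragment from E. coli, and the DNA a Klenow-filled double-stranded degenerate library. Amylose resin captured the complexes, which were washed three times. Binding is read as reads-per-million enrichment of pull-down versus input after Illumina sequencing, with replicates pooled.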
As to “GATGATTGTTCTCCCAGCTGATGAATTGTATACATCGAGTAAACAAATTTTCCTAATCTTTCTGTTCAAGCGCCATCTAC”, the binding signal is 2.35 RPM ratio (pull-down/input).
“GATGATTGTTCTCCCAGCTGATGAATTCGATCCGTCGAGTAAACAAATTTTCCTAATCTTTCTGTTCAAGCGCCATCTAC”: the binding signal was 0.886 RPM ratio (pull-down/input).
With “GATGATTGTTCTCCCAGCTGATGAATTGTCTATTTCGAGTAAACAAATTTTCCTAATCTTTCTGTTCAAGCGCCATCTAC”, the binding signal is 1.31 RPM ratio (pull-down/input).
As to “GATGATTGTTCTCCCAGCTGATGAATTACTCGTCTCGAGTAAACAAATTTTCCTAATCTTTCTGTTCAAGCGCCATCTAC”, the binding signal was 0.904 RPM ratio (pull-down/input).
For the sequence “GATGATTGTTCTCCCAGCTGATGAATTTGCATTTTCGAGTAAACAAATTTTCCTAATCTTTCTGTTCAAGCGCCATCTAC”, the binding signal was 1.61 RPM ratio (pull-down/input).
“GATGATTGTTCTCCCAGCTGATGAATTTTTATGTTCGAGTAAACAAATTTTCCTAATCTTTCTGTTCAAGCGCCATCTAC”: the binding signal is 1.37 RPM ratio (pull-down/input).
For “GATGATTGTTCTCCCAGCTGATGAATTTGGTATATCGAGTAAACAAATTTTCCTAATCTTTCTGTTCAAGCGCCATCTAC”, the binding signal was 1.23 RPM ratio (pull-down/input).
In the case of “GATGATTGTTCTCCCAGCTGATGAATTAAGGTGCTCGAGTAAACAAATTTTCCTAATCTTTCTGTTCAAGCGCCATCTAC”, the binding signal was 0.849 RPM ratio (pull-down/input).
Consider “GATGATTGTTCTCCCAGCTGATGAATTATTCCTGTCGAGTAAACAAATTTTCCTAATCTTTCTGTTCAAGCGCCATCTAC”, for which the binding signal is 0.964 RPM ratio (pull-down/input).
For “GATGATTGTTCTCCCAGCTGATGAATTGTTACCTTCGAGTAAACAAATTTTCCTAATCTTTCTGTTCAAGCGCCATCTAC”, the binding signal is 1.25 RPM ratio (pull-down/input).
With “GATGATTGTTCTCCCAGCTGATGAATTATTCGTTTCGAGTAAACAAATTTTCCTAATCTTTCTGTTCAAGCGCCATCTAC” the figure was 1.01 RPM ratio (pull-down/input); with “GATGATTGTTCTCCCAGCTGATGAATTTCTGTCTTCGAGTAAACAAATTTTCCTAATCTTTCTGTTCAAGCGCCATCTAC”, 0.89 RPM ratio (pull-down/input); with “GATGATTGTTCTCCCAGCTGATGAATTTTCTAGCTCGAGTAAACAAATTTTCCTAATCTTTCTGTTCAAGCGCCATCTAC”, 0.887 RPM ratio (pull-down/input).
For the sequence “GATGATTGTTCTCCCAGCTGATGAATTATTCTGGTCGAGTAAACAAATTTTCCTAATCTTTCTGTTCAAGCGCCATCTAC”, the binding signal is 1.04 RPM ratio (pull-down/input).
For “GATGATTGTTCTCCCAGCTGATGAATTAATGTTATCGAGTAAACAAATTTTCCTAATCTTTCTGTTCAAGCGCCATCTAC”, the binding signal is 1.95 RPM ratio (pull-down/input).
Take “GATGATTGTTCTCCCAGCTGATGAATTACTATTATCGAGTAAACAAATTTTCCTAATCTTTCTGTTCAAGCGCCATCTAC”: the binding signal was 1.87 RPM ratio (pull-down/input).
Next, “GATGATTGTTCTCCCAGCTGATGAATTTGGCTATTCGAGTAAACAAATTTTCCTAATCTTTCTGTTCAAGCGCCATCTAC”: 0.942 RPM ratio (pull-down/input); “GATGATTGTTCTCCCAGCTGATGAATTTTTATTGTCGAGTAAACAAATTTTCCTAATCTTTCTGTTCAAGCGCCATCTAC”: 2.51 RPM ratio (pull-down/input); “GATGATTGTTCTCCCAGCTGATGAATTATTGTAATCGAGTAAACAAATTTTCCTAATCTTTCTGTTCAAGCGCCATCTAC”: 1.91 RPM ratio (pull-down/input).
Next, “GATGATTGTTCTCCCAGCTGATGAATTGACTAGTTCGAGTAAACAAATTTTCCTAATCTTTCTGTTCAAGCGCCATCTAC”: 1.08 RPM ratio (pull-down/input); “GATGATTGTTCTCCCAGCTGATGAATTGTTCTATTCGAGTAAACAAATTTTCCTAATCTTTCTGTTCAAGCGCCATCTAC”: 1.34 RPM ratio (pull-down/input).
As for “GATGATTGTTCTCCCAGCTGATGAATTGCATCTATCGAGTAAACAAATTTTCCTAATCTTTCTGTTCAAGCGCCATCTAC”, the binding signal was 1.75 RPM ratio (pull-down/input).
With “GATGATTGTTCTCCCAGCTGATGAATTCCTGATGTCGAGTAAACAAATTTTCCTAATCTTTCTGTTCAAGCGCCATCTAC”, the binding signal is 1.08 RPM ratio (pull-down/input).
“GATGATTGTTCTCCCAGCTGATGAATTCACCATATCGAGTAAACAAATTTTCCTAATCTTTCTGTTCAAGCGCCATCTAC”: the binding signal was 0.984 RPM ratio (pull-down/input).
For “GATGATTGTTCTCCCAGCTGATGAATTAACGAGTTCGAGTAAACAAATTTTCCTAATCTTTCTGTTCAAGCGCCATCTAC”, the binding signal is 0.92 RPM ratio (pull-down/input).
In the case of “GATGATTGTTCTCCCAGCTGATGAATTTCGTCTCTCGAGTAAACAAATTTTCCTAATCTTTCTGTTCAAGCGCCATCTAC”, the binding signal was 0.896 RPM ratio (pull-down/input).
On to “GATGATTGTTCTCCCAGCTGATGAATTTTGAACTTCGAGTAAACAAATTTTCCTAATCTTTCTGTTCAAGCGCCATCTAC”, for which the binding signal is 0.94 RPM ratio (pull-down/input).
With “GATGATTGTTCTCCCAGCTGATGAATTATAGACATCGAGTAAACAAATTTTCCTAATCTTTCTGTTCAAGCGCCATCTAC”, the binding signal is 1.21 RPM ratio (pull-down/input).
“GATGATTGTTCTCCCAGCTGATGAATTTGCCTCCTCGAGTAAACAAATTTTCCTAATCTTTCTGTTCAAGCGCCATCTAC”: the binding signal is 0.95 RPM ratio (pull-down/input).
Next, “GATGATTGTTCTCCCAGCTGATGAATTGTTCTTATCGAGTAAACAAATTTTCCTAATCTTTCTGTTCAAGCGCCATCTAC”: 1.41 RPM ratio (pull-down/input); “GATGATTGTTCTCCCAGCTGATGAATTATTAATTTCGAGTAAACAAATTTTCCTAATCTTTCTGTTCAAGCGCCATCTAC”: 1.34 RPM ratio (pull-down/input).
As to “GATGATTGTTCTCCCAGCTGATGAATTTATCCCTTCGAGTAAACAAATTTTCCTAATCTTTCTGTTCAAGCGCCATCTAC”, the binding signal is 1.05 RPM ratio (pull-down/input).
